Among the data in PubChem BioAssay (Tox21) are Potency, outcome and activity change, positive = activation values, retold here.

The structures appear in SMILES notation. “And” between values parts separate entries of the source, which are not always exact repeats. Identical values can stand only once. Results filed as inconclusive are left out. Some compounds were tested as several samples or in several runs, with calls that do not always agree. The source made the active and inactive calls. Unless noted, calls follow the shape of the dose curve; as a rule, active = well fitted curve in the direction sought with a large enough effect in the repeat runs; inconclusive = weak or mixed curves; inactive = no such curve, though single readings can be large; an effect the other way counts as inactive or inconclusive.

Test [1] can be described thus: qHTS assay to identify small molecule agonists of H2AX (AID 1224845; active = well fitted activation curve with a large enough effect in the signal ratio in the repeat runs, not every such curve was filed as active; the % refers to the signal ratio; also: potency is read from the fitted curve at half-maximal effect). The method in brief: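 Wild-type CHO-K1 cells plated overnight, then exposed 3 hr at 37C to compounds at 15 concentrations (0.76% DMSO). Lysed, then HTRF anti-pH2AX(S139)-cryptate/anti-H2AX-d2 detection after 24 hr at room temperature; emissions 665 and 620 nm.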
In general terms: Quantitative high-throughput screening tests each substance at several concentrations.

The nature of test [2]: qHTS assay to identify small molecule agonists of the hypoxia (HIF-1) signaling pathway (AID 1224846; active = well fitted activation curve with a large enough effect in the signal ratio in the repeat runs, not every such curve was filed as active; the % refers to the signal ratio). The method in brief: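 Reporter induction in HRE-bla ME-180 cells is taken as agonism: cells sit 5 hrs after plating, receive compounds or DMSO only, incubate 17 hrs at 37C under 5% CO2, and are loaded with CCF4-AM for beta-lactamase FRET measurement.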
Test [3] is described as follows: qHTS RealTime-Glo MT Cell Viability Assay in HepG2 cells - 24 hour (AID 1224867). Also: nearly all actives have a fitted effect of over 50% in size. Also: potency is read from the fitted curve at half-maximal effect. Summed up: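 HepG2 cells were seeded at 600 cells/well together with NanoLuc luciferase and a cell-permeant prosubstrate, preincubated 5 h at 37 C/5% CO2, then pin-dosed with compounds in DMSO. Nonlytic luminescence from viable cells was read at each time point.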
A short description of test [4]: qHTS RealTime-Glo MT Cell Viability Assay in HEK293 cells - 32 hour (AID 1224868). Also: nearly all actives have a fitted effect of over 50% in size. Also: potency is read from the fitted curve at half-maximal effect. The method in brief:
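HEK293 cells were seeded at 600 cells/well together with NanoLuc luciferase and cell-permeant prosubstrate, preincubated 5 h at 37 C/5% CO2, then given compound in DMSO by pintool. Luminescence from viable-cell prosubstrate reduction was read repeatedly over 40 h.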

Test [5] is described as follows: A CellTox Green Cytotoxicity Assay to monitor cytotoxicity in HEK293 cells - 0 hour (AID 1224869). Also: nearly all actives have a fitted effect of over 50% in size. The method in brief:
(§1)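 Tox21 screen in HEK293: membrane-impermeant cyanine dye fluoresces on binding dead-cell DNA; compound pinned 5 h post-seeding, plates held at 37 C, signal read repeatedly through 40 h.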

Test [6] in a line: qHTS RealTime-Glo MT Cell Viability Assay in HepG2 cells - 40 hour (AID 1224870). Also: nearly all actives have a fitted effect of over 50% in size. Also: potency is read from the fitted curve at half-maximal effect. Summed up:
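HepG2 cells mixed with RealTime-Glo MT reagents (NanoLuc plus cell-permeant prosubstrate) were seeded at 600 cells/well, incubated 5 h at 37 C/5% CO2, then pinned with compounds in DMSO; nonlytic luminescence tracked viability during 40 h treatment.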

Test [7] in a line: A CellTox Green Cytotoxicity Assay to monitor cytotoxicity in HEK293 cells - 40 hour (AID 1224871). Also: nearly all actives have a fitted effect of over 45% in size. Also: potency is read from the fitted curve at half-maximal effect. The method in brief:
as §1

Test [8] can be described thus: qHTS assay to identify small molecule antagonists of the estrogen related receptor (ERR) signaling pathway from Tox21 library (AID 1224848). Also: nearly all actives have a fitted effect of over 50% in size. Also: potency is read from the fitted curve at half-maximal effect. The method in brief: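 Tox21 10K compounds in DMSO tested for ERR pathway antagonism in NTP's ERR cell line; 18 h, 37 C exposure; ONE-Glo luminescence.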
The nature of test [9]: qHTS assay to identify small molecule agonists of the estrogen related receptor (ERR) signaling pathway from Tox21 library (AID 1224849; calls by dose curve; also: nearly all actives have a fitted effect of over 15% in size). The settings on record: ERR reporter cell line, ONE-Glo luciferase, 18 h. The method in brief:
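Tox21 compounds tested for ERR agonism in an NTP reporter cell line: 18 h treatment at 37 C, then ONE-Glo luminescence.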

Test [10] can be described thus: qHTS assay to identify small molecule agonists of H2AX - cell viability counter screen (AID 1224847; calls by dose curve; also: nearly all actives have a fitted effect of over 30% in size; also: potency is read from the fitted curve at half-maximal effect). The method in brief: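 CHO-K1 cells plated overnight at 37C, then exposed 3 h at 37C to compounds at 15 concentrations (0.76% DMSO final). Viability by CellTiter-Glo luminescence after 30 min at room temperature.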
The mark [11] stands for this setting: at 92.4 µM (top of the series) unless noted.
% is scaled to controls: 0 for no effect and ±100 for the full control effect.

On to `Cn1cnc2ncnc(N)c21`, for which the Potency result in test [1], in test [3], in test [4], in test [5], in [6] and in test [7] was “inactive” throughout. In addition, in [2], the call was inactive.
With `CC1=CCC(=O)O1`, the Potency result in test [1], in test [8], in test [3], in test [4], in test [5] and in test [6] was “inactive” throughout. In addition, the Potency entry in test [7] is “inactive”. Moreover, the result in [2] was inactive. Also, in [9] (setting [11]), the activity change, positive = activation is 8.22% (inactive).
Take `CC(C)=CCCC(C)CCOC(=O)C(C)C` (configuration not stated): the Potency entry in [1], in test [3], in test [4], in test [5], in test [6] and in [7] was “inactive” throughout. The molecule was classed as inactive in [2].
In the case of `O=C(Nc1ccc(Cl)c(Cl)c1)c1cc(Cl)cc(Cl)c1O`, the Potency result in [1] and in test [5] was “inactive” each time. The Potency in [10] is 10.1 µM (active); in test [8] it was 1.09 µM (active); in [4], 4.9 µM (active); in test [6] it was 12.3 µM (active); in [7], 49 µM (active). Besides, in test [9] (setting [11]), the activity change, positive = activation was -15.1% (inactive).
In the case of `CCCCC(CC)COC(=O)c1ccc(O)cc1` (configuration not stated), the Potency entry in test [1], in test [3], in test [5] and in test [6] was “inactive” throughout. The Potency in test [10] was 89.4 µM (active) and 80 µM (active); in [4], 54.7 µM (active); in test [7], 43.5 µM (active) and 21.9 µM (active).
For `CC(C)c1ccc(O)c(C(C)C)c1`, the Potency entry in test [1], in test [8], in test [3], in [4], in [5] and in test [6] was “inactive” each time. In addition, the Potency in [10] was 89.8 µM (active); in test [7], 21.9 µM (active). For the same molecule, the activity change, positive = activation in [9] (setting [11]) was -4.92% (inactive).
For the molecule `CCC(C)c1cc([N+](=O)[O-])cc([N+](=O)[O-])c1OC(=O)OC(C)C` (configuration not stated), the Potency result in [1], in test [5] and in test [7] was “inactive” each time. Also, the Potency in test [8] was 19.3 µM (active); in [3], 54.9 µM (active). Moreover, the activity change, positive = activation in [9] (setting [11]) was -53.4% (inactive).
Turning to `CCCCCCCC/C=C\CCCCCCCC(=O)NCc1ccc(O)c(OC)c1`, the Potency entry in test [1], in test [10], in test [3], in test [5], in [6] and in test [7] was “inactive” throughout. Besides, the activity change, positive = activation in test [9] (setting [11]) is -18.5% [at 42.5 µM] (inactive).
Take `Clc1ccc(C(c2ccccc2Cl)C(Cl)Cl)cc1` (configuration not stated): the Potency was 113 µM (active) in test [1] and 101 µM (active) in test [10]. Further, the Potency entry in test [3], in test [5], in [6] and in test [7] was “inactive” in each case.
On to `C[C@H]1O[C@@H](O[C@H]2[C@@H](O)C[C@H](O[C@H]3[C@@H](O)C[C@H](O[C@H]4CC[C@@]5(C)[C@H](CC[C@@H]6[C@@H]5C[C@@H](O)[C@]5(C)[C@@H](C7=CC(=O)OC7)CC[C@]65O)C4)O[C@@H]3C)O[C@@H]2C)C[C@H](O)[C@@H]1O`, for which the Potency entry in test [1], in test [10], in test [8], in test [3], in [5] and in test [6] was “inactive” each time. For the same molecule, the Potency result in test [7] was “inactive”. Further, the activity change, positive = activation in [9] (at 42.5 µM (top of the series)) was -72.5% (active); in [9] (at 92.4 µM (top of the series)) it was -71.3% (inactive).
Take `CCC1(c2cnc[nH]2)Cc2ccccc2C1`: the Potency result in test [1], in [10], in [3], in test [4], in test [5] and in [6] was “inactive” in each case. The Potency result in [7] is “inactive”.
As for `CC(C)(C)c1cc(/C=C2\SC(=N)NC2=O)cc(C(C)(C)C)c1O`, the Potency entry in test [1] and in test [5] was “inactive” each time. Also, the Potency was 48.6 µM (active) in [8] and 49 µM (active) in test [4]. For the same molecule, the activity change, positive = activation in [9] (setting [11]) was -57.9% (inactive).
For `CCOC(=O)C1=C(C)NC(C)=C(C(=O)OCC)C1c1ccccc1/C=C/C(=O)OC(C)(C)C`, the Potency result in test [1], in test [5] and in test [7] was “inactive” throughout. In addition, the Potency in test [8] was 13.3 µM (active). The activity change, positive = activation in [9] (setting [11]) was -56.8% [at 42.5 µM] (inactive).
For `CC(C)(c1cc(Br)c(O)c(Br)c1)c1cc(Br)c(O)c(Br)c1`, the Potency was 113 µM (active) in test [1]; 89.5 µM (active) in test [10]; 54.3 µM (active) and inactive in test [8]. Besides, the activity change, positive = activation in [9] (setting [11]) is -21.4% (inactive) and -40.7% (inactive) and -13.4% (inactive). Further, the Potency entry in [3], in [4], in test [5] and in test [6] was “inactive” throughout.
For the molecule `CCCCCCS`, the Potency entry in [1], in test [3], in test [5], in test [6] and in test [7] was “inactive” in each case. In addition, in [2], the molecule was classed as inactive.
On to `Oc1ccc(-c2ccccc2)c(Cl)c1`, for which the Potency entry in test [1], in [3], in test [5] and in test [6] was “inactive” throughout. The Potency in [10] was 89.8 µM (active); in [4] it was 24.5 µM (active).
